A selection: hits, their analogues and other compounds. The true share with any hit is near 5.3%.
HP1b chromo inh: HTS for Inhibitors of HP1-beta Chromodomain Interactions with Methylated Histone Tails. AlphaScreen HP1-beta / biotin-H3K9me3 peptide binding. Potency, µM (titrated, usually from 114 µM), without a hit: top-dose activity change, negative = inhibition, actives largely listed as inhibitors. hit rate 0.56% among 390,000. AID 540317, 2011; note: potency is the fitted concentration of half-maximal effect; nearly all actives have a fitted effect of over 70% in size
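Compound inhibition of the preformed complex between 50 nM HP1-beta and 50 nM biotinylated H3K9me3 peptide was read by AlphaScreen. Buffer was PBS pH 7.4 with 0.01% Tween-20. Incubations ran 30 min at room temperature, with 10 ug/mL donor/acceptor beads.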
CtBP-E1A blk: qHTS Assay for Inhibitors of the CtBP/E1A Interaction; CtBP / adenovirus E1A interaction (AlphaScreen); activity change, % (concentration not given with the values); AlphaScreen GST-E1A/His-CtBP binding, 1536-well; active compounds read low; hit rate 0.49% among 340,000; in the data active = activity change below about -65%; inconclusive = mostly about -30% to -63%; note: % is set by controls: 0 for no effect and ±100 for the full control effect
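Homogeneous bead-based format: GST-tagged E1A captured on glutathione donor beads, His-tagged CtBP on nickel acceptor beads; compounds precede bead addition by 2 h at 37 °C.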
JMJD2A Tudor inh: qHTS Assay for Inhibitors of JMJD2A-Tudor Domain; Lysine-specific demethylase 4A (Homo sapiens), O75164; hit rate 4.4% among 390,000; Potency, µM (doses to about 114 µM), without a hit: top-dose activity change, negative = inhibition, most hits filed as inhibitors; AlphaScreen JMJD2A-Tudor / H3K4me3 peptide binding; note: potency is the fitted concentration of half-maximal effect; % is set by controls: 0 for no effect and ±100 for the full control effect; nearly all actives have a fitted effect of over 50% in size
TDP1 block: qHTS Assay for Inhibitors of Tyrosyl-DNA Phosphodiesterase (TDP1). Tyrosyl-DNA phosphodiesterase 1 (Homo sapiens), Q9NUW8. recombinant TDP1, AlphaScreen DNA substrate cleavage. Potency, µM (top dose mostly 130 µM), for the others: at the top dose activity change, negative = inhibition, most hits filed as inhibitors. hit rate 0.28% among 350,000; note: potency is the fitted concentration of half-maximal effect; % is set by controls: 0 for no effect and ±100 for the full control effect; nearly all actives have a fitted effect of over 40% in size
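Recombinant E. coli-expressed Tdp1 (1 nM) preincubated with compound 15 min at RT, then 5'-biotin/3'-phosphotyrosine-FITC DNA substrate (15 nM) added for 5 min. AlphaScreen beads (10 ug/ml) added, 10 min RT; tyrosine-FITC cleavage read as signal loss.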
Six1-Eya2 inh: qHTS Assay for Inhibitors of the Six1/Eya2 Interaction. hit rate 0.56% among 360,000. AlphaScreen GST-Six1/His-Eya2 binding, biochemical; active compounds read low. activity change, % (no concentration beside the values). Homeobox protein SIX1 (Homo sapiens) + Protein phosphatase EYA2 (Homo sapiens), …; in the data active = activity change below about -65%; inconclusive = mostly about -30% to -63%; note: % is set by controls: 0 for no effect and ±100 for the full control effect
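GST-Six1 + His-Eya2 (5X stock: 250/500 nM); Tris pH 8.0, 300 mM NaCl, 0.05% BSA, 0.02% Tween 20; GSH donor/Ni acceptor beads; 1 h 37 °C dark; AlphaScreen readout.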
BAZ2B block: qHTS Assay for Inhibitors of BAZ2B | hit rate 4.4% among 360,000 | AlphaScreen BAZ2B-H3K14Ac peptide displacement | AID 504333, 2011 | Potency, µM (doses to about 114 µM), for the others: top-dose activity change, negative = inhibition, most hits filed as inhibitors; note: potency is the fitted concentration of half-maximal effect; % is set by controls: 0 for no effect and ±100 for the full control effect; nearly all actives have a fitted effect of over 60% in size
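Inhibition is scored as reduced AlphaScreen emission. The BAZ2B/b-H3(5-23)K14Ac complex (50 nM each) in PBS pH 7.4, 0.01% Tween-20 meets compound (up to 110 uM) for 30 min at RT before bead addition.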
* = called active by the depositor; u = inconclusive; x = no result given; [ ] = another dose, or the depositor's remark. Unless noted, calls come from the whole dose curve; as a rule, active = well fitted inhibition curve with a large enough effect; inconclusive = small, poorly fitted or top-dose-only effect; inactive = no such curve, though single readings can be large or run the other way.

SMILES	HP1b chromo inh	CtBP-E1A blk	JMJD2A Tudor inh	TDP1 block	Six1-Eya2 inh	BAZ2B block
CC[C@H](CO)NC(=O)[C@H]1C=C2c3cccc4[nH]cc(c34)C[C@@H]2N(C)C1	x	x	x	4%[56.1 µM]	x	x
CSc1ccc(CN2CCN(Cc3ccccc3Cl)CC2)cc1	u	x	5µM*	-3%	-17	18µM*
Oc1ccc(Cl)cc1Sc1cc(Cl)ccc1O	0%[57 µM]	-10	u	10%	9	x
BrCCBr	x	x	x	17%	x	x
O=C(NC1CC1)c1cc(-c2ccco2)nc2ccccc12	18µM*	-2	8.9µM*	4.5µM*	u	10µM*
CCOP(=S)(OCC)Oc1ncn(-c2ccccc2)n1	x	x	x	-4%	x	x
CCc1nc(CNC(=O)c2cc(OC)c(OC)c(OC)c2)no1	8%	-1	-17%[11.4 µM]	3%	6	9%
COc1cc(C)c(CN2CCN(c3ccccc3)CC2)cc1C	-58%	-9	3.2µM*	-6%	-23	u
COc1cc(OC)c(OC)cc1CNCCc1ccc2c(c1)OCO2	-25%	x	32µM*	x	-5	u
O=C(Cc1ccccc1)N1CCN(CC2CC3C=CC2C3)CC1 (stereo unspecified)	50µM*	9	4.5µM*	x	0	32µM*
COc1ccc(OC)c(N2C(=O)/C(=C/c3ccco3)C(=O)NC2=S)c1	3.2µM*	-10	1.6µM*	x	-71*	1.4µM*
COc1cc(/C=C2\C(=O)NC(=O)N(c3ccccc3)C2=O)c([N+](=O)[O-])cc1OC	1%	13	-26%	5%	u	-25%
COc1cc([N+](=O)[O-])c2ncccc2c1[N+](=O)[O-]	x	u	x	x	-83*	x
CC(=O)c1ccc2c(c1)C1C(Cl)C(Sc3ccccc3[N+](=O)[O-])CC1C(c1ccccc1)N2 (stereo unspecified)	-23%	-23	45µM*	8%	-16	45µM*
C(=C\c1ccccc1)/CN1CCN(CCOC(c2ccccc2)c2ccccc2)CC1	x	x	x	21%	x	x
CC1CCCCC1n1c(-c2cccnc2)n[nH]c1=S (stereo unspecified)	54%	-10	7.1µM*	3%	1	-6%
COc1ccc2nc(NC(=O)c3nc(S(=O)(=O)Cc4cccc(C)c4)ncc3Cl)sc2c1	41%	x	-17%	-2%	x	-16%
NC(Cc1ccc(F)cc1)c1csc(Nc2ncccn2)n1 (stereo unspecified)	x	-68*	x	x	u	x
CC[N+](C)(CC)CCCOC(=O)C(O)(c1ccccc1)C1CCCCC1 (stereo unspecified)	u	6	40µM*	4%	5	-28%
S=c1[nH]nc(-c2ccccc2)n1C1C=CCCC1 (stereo unspecified)	5%	-9	3.2µM*	-1%	5	-3%
COc1ccc(CCNCc2cc(OC)cc(OC)c2)cc1	x	4	x	x	-14	x
CCCC12CN3CC(CCC)(CN(C1)C3c1ccccn1)C2=O (stereo unspecified)	33%	-17	25µM*	7%	-15	20µM*
CCOc1cc(-c2ccc(N)c(OCC)c2)ccc1N	8.9µM*	-29	u	-1%	u	14µM*
Clc1cccc(CNCCc2c[nH]c3ccccc23)c1	u	-20	7.1µM*	x	-18	50µM*
CSc1cccc(NC(=O)C2CCN(C(=O)c3cnn(-c4ccccc4)c3-n3cccc3)CC2)c1	2%	x	-34%	5%	x	u
SMILES	HP1b chromo inh	CtBP-E1A blk	JMJD2A Tudor inh	TDP1 block	Six1-Eya2 inh	BAZ2B block
N#CC(O)c1ccccc1 (stereo unspecified)	x	x	x	13%	x	x
NC1=N[C@H](O)[C@H]2C3O[C@]4(O)O[C@H](C(O)[C@@]2(N1)[C@@H]4O)C3(O)CO (stereo partly specified)	x	x	x	17%	x	x
COCCN1C(=O)NC(=O)/C(=C\c2ccc(Br)cc2)C1=O	11%	x	u	-3%	-1	-5%
CC(=O)OCC(N)C(=O)c1ccccc1 (stereo unspecified)	x	x	x	1%	x	x
[Hg+][c]1ccccc1	x	x	x	11%	x	x
CC(=O)NC(Cc1ccc(N(CCCl)CCCl)cc1)C(=O)NC(C(=O)O)C(C)C (stereo unspecified)	21%	6	1%	5%	-1	-38%
CCCCn1c(-c2nn(C)cc2Cl)n[nH]c1=S	3%	1	7.9µM*	4%	3	-2%[57.1 µM]
O=c1[nH]c(=S)n(C2CC2)c(O)c1C=NCc1cccnc1	29%	2	28µM*	x	-3	-4%
c1cc2c(cc1CN1CCNCC1)OCO2	23%	2	-12%	x	0	-13%
O=c1[nH]c(=O)n(Cc2ccco2)c(O)c1/C=N/N1CCCCCC1	7%	-15	-13%	-6%	-11	-8%
CN(C(=O)Cc1ccc(Cl)c(Cl)c1)[C@H](CN1CCCC1)c1cccc(N=C=S)c1	x	x	x	14%	x	x
C=CCN1C(=O)/C(=C\c2ccc(N3CCOCC3)o2)C(=O)NC1=S	1%	-13	-9%	-3%	-1	1%
COC(=O)/C=C/C(=O)N[C@@H]1CC[C@@]2(O)[C@H]3Cc4ccc(O)c5c4[C@@]2(CCN3CC2CC2)[C@H]1O5	x	x	x	9%	x	x
Cl/C=C\Cl	x	x	x	9%	x	x
CN(Cc1ccccc1)C(=O)c1ccc(NC(=O)C2CCN(C(=O)OC(C)(C)C)CC2)cc1	-12%	7	u	2%	-3	x
C[C@H]1O[C@@H](O[C@H]2[C@@H](O)C[C@H](O[C@H]3[C@@H](O)C[C@H](O[C@H]4CC[C@]5(C)C6CC[C@]7(C)[C@@H](C8=CC(=O)OC8)CC[C@]7(O)C6CC[C@@H]5C4)O[C@@H]3C)O[C@@H]2C)C[C@H](O)[C@@H]1O (stereo partly specified)	x	x	x	14%[56.1 µM]	x	x
